CYP2C9 inhib – blockers of cytochrome P450 2C9 activity – biochemical, luminescence, ADME assay, primary screen. P11712. CYP2C9 Supersomes, luciferin-H conversion. inhibition, % at 5 µM. hit rate 20% among 96,000. AID 777, 2007;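 active means blocking of liver enzyme CYP2C9 beyond about 50% at 5 µM, limit read from the data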
Target sequence (P11712 whole entry, looked up): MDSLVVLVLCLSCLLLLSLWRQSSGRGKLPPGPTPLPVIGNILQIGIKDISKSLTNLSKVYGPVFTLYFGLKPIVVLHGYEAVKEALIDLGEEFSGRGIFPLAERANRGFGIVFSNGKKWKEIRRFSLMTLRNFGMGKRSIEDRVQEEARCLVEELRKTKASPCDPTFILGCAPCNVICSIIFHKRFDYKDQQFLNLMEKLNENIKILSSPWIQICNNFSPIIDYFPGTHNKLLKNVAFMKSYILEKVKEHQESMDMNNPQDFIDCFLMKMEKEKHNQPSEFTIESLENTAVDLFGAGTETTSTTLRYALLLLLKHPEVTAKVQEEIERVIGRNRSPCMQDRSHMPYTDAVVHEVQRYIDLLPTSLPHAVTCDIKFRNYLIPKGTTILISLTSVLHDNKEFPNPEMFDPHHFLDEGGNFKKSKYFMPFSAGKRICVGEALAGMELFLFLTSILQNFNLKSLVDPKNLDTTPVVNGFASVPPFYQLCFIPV
CYP2C9 activ – human CYP2C9 activators, primary screen, biochemical, luminescence; recombinant CYP2C9, luciferin-H conversion; stronger effect = higher value; factor 1 = untreated enzyme, 0 = blocked; hit rate 1.4% among 96,000; activation factor at 5 µM; Cytochrome P450 2C9 (Homo sapiens), P11712; AID 1024, 2008;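 active means activation factor of 2 or more for CYP2C9 at a 5 µM dose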
CYP2C19 inh – blockers of cytochrome P450 2C19 activity – biochemical, luminescence, ADME assay, primary screen | inhibition, % at 5 µM | CYP2C19 Supersomes, luciferin-H EGE luminescence, 30 min | P33261 | hit rate 21% among 96,000;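 active means CYP2C19 inhibition above a set limit at 5 µM in the primary screen, cut at about 50% in these data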
sEH inhibitor – soluble epoxide hydrolase inhibitors, primary screen, biochemical, human sEH; inhibition, % at 2 µM; Bifunctional epoxide hydrolase 2 (Homo sapiens), P34913; hit rate 0.34% among 91,000; recombinant human sEH enzymatic activity assay; in the data active means inhibition above about 80%
CYP2C19 act – human CYP2C19 activators, primary screen, biochemical, luminescence; Cytochrome P450 2C19 (Homo sapiens), P33261; recombinant CYP2C19, luciferin-H EGE luminescence; stronger effect = higher value; 0 = fully inhibited enzyme, 1 = untreated enzyme; activation factor at 5 µM; 96,000 tested, under 10 active; AID 1025, 2008;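 active means activation factor of at least 2 at 5 µM in the primary screen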
sEH activator – soluble epoxide hydrolase activators, primary screen, biochemical, human sEH; Bifunctional epoxide hydrolase 2 (Homo sapiens), P34913; purified human sEH enzymatic activity, activator screen; activation, % at 2 µM; hit rate 0.04% among 91,000; AID 717, 2007; in the data active means activation above about 37%
Large screens that a line does not name were inactive. Compounds with a hit are over-represented: about 27% of the library has one in this group of screens.

Cc1ccccc1NS(=O)(=O)c1ccc(F)cc1	CYP2C9 inhib 63.5, CYP2C19 inh 95.7
CCc1[nH]nc2c1C(c1cccc(OC(=O)N3CCOCC3)c1)C(C#N)=C(N)O2 (stereo unspecified)	CYP2C19 inh 70.3
O=C(CCSc1nc(-c2ccco2)cc(C(F)(F)F)n1)NCc1ccccn1	CYP2C9 inhib 69, CYP2C19 inh 78
CCC1(C)Cc2ccccc2-c2nc(NCCO)n(-c3ccc(C)cc3)c(=O)c21 (stereo unspecified)	CYP2C19 inh 67
CN(C)CCCNC(=O)CC(c1ccccc1)c1ccccc1O (stereo unspecified)	none
Cc1cnc(NC(=O)C2COc3ccccc3O2)s1 (stereo unspecified)	CYP2C19 inh 67.1
CCCNS(=O)(=O)c1ccc(OCC(=O)NCc2ccco2)cc1	none
CCOC(=O)C1CCN(C(c2cccc(OC)c2)c2sc3nc(C)nn3c2O)CC1 (stereo unspecified)	CYP2C19 inh 87 (no result: sEH inhibitor, sEH activator)
N/C(=N\OC(=O)C(c1ccccc1)c1ccccc1)c1cccnc1	CYP2C9 inhib 51
N#CCCn1c(SCC(=O)NCc2ccco2)nc2ccccc21	none
COC(=O)c1sc2ccccc2c1N	none (no result: sEH inhibitor, sEH activator)
CN(C)S(=O)(=O)N(CC(=O)Nc1ccccc1F)c1ccccc1	none (no result: CYP2C9 inhib, CYP2C9 activ, CYP2C19 inh, CYP2C19 act)
Cc1cc(C(=O)NCc2ccccc2F)cs1	none
Cc1nc2ccccc2c(=O)n1CCN1CCOCC1	none
c1ccc(Cc2nnc3sc(-c4ccc5c(c4)OCCO5)nn23)cc1	CYP2C9 inhib 75.5, CYP2C19 inh 58.3
CCOP(=O)(c1ccc(N(C)C)cc1)C(O)c1c(Cl)cccc1Cl (stereo unspecified)	CYP2C9 inhib 59.2, CYP2C19 inh 64.8
Cc1ccc(C(=O)CSc2nc(C)cc(C)c2C(N)=O)cc1	CYP2C9 inhib 60, CYP2C19 inh 77
N=c1sccn1CC(=O)Nc1cc(Cl)ccc1Oc1ccccc1	none
O=c1c2cnn(-c3ccc(F)cc3)c2ncn1Cc1ccccn1	CYP2C19 inh 56.3
CCC(=O)Nc1ccccc1C(=O)OCC(=O)c1ccc2ccccc2c1	CYP2C9 inhib 69, CYP2C19 inh 90
FC(F)(F)c1nnc2ccc(NCn3nnc4ccccc43)nn12	CYP2C9 inhib 68
Cc1ccc(-c2csc3nnc(SCc4csc(C)n4)n23)cc1	CYP2C9 inhib 90, CYP2C19 inh 75
COc1ccc(N2C(=O)C3CCCN3C2c2ccc(Cl)cc2)cc1 (stereo unspecified)	none
CSc1nc2cc(S(=O)(=O)N3CCOCC3)ccc2s1	CYP2C9 inhib 62.7, CYP2C19 inh 99.4
O=C(CCCn1c(SCC(=O)c2ccc(O)c(O)c2)nc2ccccc2c1=O)NCC1CCCO1 (stereo unspecified)	CYP2C9 inhib 96.3, CYP2C19 inh 54.9
COc1ccc(CCNC(=O)CC2Nc3ccccc3NC2=O)cc1OC (stereo unspecified)	none (no result: sEH inhibitor, sEH activator)
CC1(C)CC(=O)c2c(O)cc(OCc3ccc([N+](=O)[O-])cc3)cc2O1	none
CC1(C)NC(=O)N(CCOCCOc2cccc(Oc3ccccc3)c2)C1=O	CYP2C9 inhib 84, CYP2C19 inh 96
CCC(=O)Nc1ccc(-c2nnc(SCC(=O)Nc3nccs3)n2C)cc1	none
CCOC(=O)c1cnn(-c2ccccc2)c1NC(=O)CSc1nnc(-c2cccs2)n1CC	none
O=P(CCCCCCCCCP(=O)(c1ccccc1)c1ccccc1)(c1ccccc1)c1ccccc1	CYP2C9 inhib 99.1, CYP2C19 inh 80.1
O=C(COC(=O)c1ccc(Br)o1)NCC1CCCO1 (stereo unspecified)	none
Cc1sc(NC(=O)CN2CCN(c3ccccn3)CC2)c(C#N)c1C	none (no result: CYP2C9 inhib, CYP2C9 activ, CYP2C19 inh, CYP2C19 act)
COc1cc(N=c2ssnc2Cl)cc(OC)c1OC	CYP2C9 inhib 89
Cc1cc(NC(=O)COc2ncnc3sc(C)c(C)c23)no1	none
O=S(=O)(c1cccc2cccnc12)N1CCc2ccccc21	none

Assay outcomes from PubChem.
